Several values for one entry are separate records, joined by “and”; a condition that tells them apart may be missing. Equal entries are not always repeated. Results filed as inconclusive are left out. A number with no mark means an inactive call. Activity calls are given as the source filed them. The call rests on the fitted dose curve.
Potency means the concentration at half of the fitted maximal effect.

Cytochrome P450 1A2 (Homo sapiens), sequence (P05177 whole entry, looked up): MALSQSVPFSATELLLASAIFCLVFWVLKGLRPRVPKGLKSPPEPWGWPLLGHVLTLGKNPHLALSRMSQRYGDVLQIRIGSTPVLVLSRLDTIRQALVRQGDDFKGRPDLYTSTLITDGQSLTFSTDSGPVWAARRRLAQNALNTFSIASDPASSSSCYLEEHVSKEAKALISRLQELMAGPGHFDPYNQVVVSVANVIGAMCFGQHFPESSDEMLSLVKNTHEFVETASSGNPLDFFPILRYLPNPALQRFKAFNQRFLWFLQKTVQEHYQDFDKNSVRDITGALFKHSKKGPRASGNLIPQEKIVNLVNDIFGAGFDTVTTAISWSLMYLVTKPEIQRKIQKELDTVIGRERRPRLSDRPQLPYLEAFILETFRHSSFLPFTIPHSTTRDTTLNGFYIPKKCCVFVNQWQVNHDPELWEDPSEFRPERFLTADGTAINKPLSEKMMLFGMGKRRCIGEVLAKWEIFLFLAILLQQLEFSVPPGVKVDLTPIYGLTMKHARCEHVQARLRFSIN

This assay concerns the target Cytochrome P450 1A2 (Homo sapiens) (UniProt P05177). Kind of assay: p450-cyp1a2 (AID 410).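 On activity change, negative = inhibition: -100% = full effect of reference inhibitor.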 As to conditions: recombinant CYP1A2, luciferin-ME demethylation, luminescence; series mostly up to 25.6 µM; activity change, negative = inhibition: at the top concentration. The protocol:
The P450 gene superfamily is involved in metabolism and the clearance of xenobiotics. This assay used human CYP1A2 to measure the demethylation of luciferin 6' methyl ether (Luciferin-ME; Promega-Glo) to luciferin. The luciferin is then measured by luminescence after the addition of a luciferase detection regeant. Luciferin-ME concentration in the assay was equal to its Km for CYP1A2.
NCGC Assay Protocol Summary:
Two uL of enzyme and substrate mix (final concentrations: 20nM CYP1A2, 100uM Luciferin-ME, 100mM KPO4) were dispensed into a white, solid bottom 1536-well microtiter plate. 23nL of compound was transferred by a pin tool. The plate was incubated at room temperature for 10 min. Two uL of an NADPH regeneration solution (Promega supplied reagent) was dispensed and the reaction was allowed to continue for 60 min at room temperature. Then the reaction was stopped by reconstituted detection reagent. After another 20 min of incubation the plate was read on the ViewLux (Perkin Elmer) at 60 sec exposure and 2x2 binning. This protocol was carried out with Promega-Glo reagents and further information can be found at http://www.promega.com/tbs/tb325/tb325.pdf. Data were normalized to the to AC100 inhibition (57 uM furafylline).
With `CS(=O)(=O)N1CCC2(CC1)CN(Cc1ccncc1)C2`, the “activity change, negative = inhibition” value was -10.1% [at 57 µM].
Turning to `CN1CCN(c2ncc3ncc(=O)n(C)c3n2)CC1`, the Potency was 12.6 µM (active).
The same measure, in the same setting: the result for `COc1ccc(NC(=O)N2CCCC3(CCN(C(=O)Oc4ccccc4)CC3)C2)cc1` reads 12.6 µM (active).
The same measure, in the same setting: with `CC[C@@H](CO)NC(=O)[C@H]1C=C2c3cccc4c3c(cn4C)C[C@H]2N(C)C1` the figure was 15.8 µM (active).
On the same count and under the same terms, the result for `O=C1NC(=S)NC(=O)C1=Cc1cccc2cc3ccccc3cc12` reads 0.398 µM (active).
`CC(C)(C)NC[C@H](O)c1cc(Cl)c(N)c(Cl)c1`: the “activity change, negative = inhibition” value was -1.2%.
Same read-out and setting: with `CN1CC[C@@]2(CCCN(C(=O)c3ccco3)C2)C1` the figure was 8% [at 57 µM]; with `c1cc(CN2CC3(CCNCC3)C2)ccn1`, -9.4% [at 57 µM].
On to `N#Cc1ccc(CN2CC[C@@]3(CCCN(C(=O)Oc4ccccc4)C3)C2)cc1`, for which the Potency is 12.6 µM (active).
For `CN1[C@@H]2CC[C@H]1CC(O)C2` (stereo not given in full), the “activity change, negative = inhibition” value is -12.5%.
In the case of `CCN(CC)C(=O)N[C@@H]1C[C@H]2c3cccc4[nH]cc(c34)C[C@@H]2N(C)C1`, the Potency entry was “inactive”.
Turning to `CC(C)CN1CC[C@@]2(CCCN(C(=O)Oc3ccccc3)C2)C1`, the Potency is 15.8 µM (active).
As for `CC(C)c1ccc(C(c2c(O)c3ccccc3oc2=O)c2c(O)c3ccccc3oc2=O)cc1`, the activity change, negative = inhibition is -18.8% [at 2.29 µM].
Consider `NC[C@H](O)c1ccc(O)cc1`, for which the Potency result is “inactive”.
On to `CC(=O)O[C@H]1C[C@@H](O[C@@H]2[C@H](C)O[C@H](O[C@@H]3[C@H](C)O[C@H](O[C@@H]4CC[C@@]5(C)[C@@H](CC[C@]6(C)[C@]5(C)C[C@H](O)[C@]5(C)[C@@H](C7=CC(=O)OC7)CC[C@@]56O)C4)C[C@@H]3O)C[C@@H]2O)O[C@@H](C)[C@H]1O[C@H]1O[C@@H](CO)[C@@H](O)[C@@H](O)[C@@H]1O`, for which the “activity change, negative = inhibition” value was 0.1%.
Take `c1ccc(CN2CCCC3(CCNCC3)C2)cc1`: the “activity change, negative = inhibition” value was -1.5% [at 57 µM].
With `CC(C)CN1CCCC2(CCN(C(=O)c3ccncc3)CC2)C1`, the Potency is 12.6 µM (active).
As for `O=C(c1ccco1)N1CCC[C@@]2(CCN(Cc3ccncc3)C2)C1`, the Potency was 3.98 µM (active).
Take `Cc1nnc2ccc(-c3cccc(C(F)(F)F)c3)nn12`: the Potency is 0.0794 µM (active).
As for `CC[C@H]1CN2CC[C@@H]1C[C@H]2[C@@H](O)c1ccnc2ccc(OC)cc12`, the “activity change, negative = inhibition” value was -5.1%.
The same measure, in the same setting: the result for `c1csc(CN2CC3(CCNCC3)C2)n1` reads 12.5% [at 57 µM]; that for `CC(C)[C@@]1(NC(=O)[C@@H]2C[C@H]3c4cccc5[nH]cc(c45)C[C@@H]3N(C)C2)O[C@]2(O)[C@H]3CCCN3C(=O)[C@H](Cc3ccccc3)N2C1=O`, -7.1%.
Same read-out and setting: with `c1csc(CN2CC[C@@]3(CCCNC3)C2)n1` the figure was -12.5% [at 57 µM].
Consider `CCCN(C/C=C\I)[C@@H]1CCc2ccc(O)cc2C1`, for which the Potency was 25.1 µM (active).
As to `c1cc(CN2CCC3(CCNCC3)CC2)ccn1`, the “activity change, negative = inhibition” value is -15.3% [at 57 µM].
Same read-out and setting: the result for `C[C@@]12CC[C@H](O)C[C@@H]1CC[C@H]1[C@H]2CC[C@@]2(C)[C@@H](C3=CC(=O)OC3)CC[C@]12O` reads -0.9%.
In the case of `C[N+]1([O-])[C@@H]2CC(OC(=O)[C@@H](CO)c3ccccc3)C[C@@H]1[C@H]1O[C@H]12` (stereo not given in full), the Potency result is “inactive”.
Same read-out and setting: with `CN1[C@@H](C[C@@H](O)c2ccccc2)CCC[C@@H]1C[C@H](O)c1ccccc1` the figure was 5.01 µM (active).
For the molecule `N#C/C(=C\c1ccc(O)c(O)c1)C(N)=S`, the Potency was 12.6 µM (active) and 6.31 µM (active).
Consider `Cc1ccccc1-c1cncnc1NCCc1cnc[nH]1`, for which the Potency was 5.01 µM (active).
In the case of `O=C(Nc1cccc(F)c1)N1CC[C@@]2(CCCN(C(=O)Oc3ccccc3)C2)C1`, the Potency was 15.8 µM (active).
Take `CC1=C2[C@@H]3OC(=O)[C@@H](C)[C@@H]3CC[C@]2(C)C=CC1=O`: the Potency was 10 µM (active).
Turning to `C/C=C1\C[C@H](C)[C@@](O)(CO)C(=O)OCC2=CCN3CC[C@@H](OC1=O)[C@@H]23`, the “activity change, negative = inhibition” value is -2.6%.
On the same count and under the same terms, the result for `CN1CCC2(CC1)CCN(C(=O)Oc1ccccc1)CC2` reads 0.7% [at 57 µM].
`CN1CCCC2(CCN(C(=O)c3ccncc3)CC2)C1`: the “activity change, negative = inhibition” value is -14% [at 57 µM].
On the same count and under the same terms, the result for `CN(C)C(=O)Oc1cc(OC(=O)N(C)C)cc([C@@H](O)CNC(C)(C)C)c1` reads -3%.
Take `O=C(Nc1ccccc1)N1CC[C@@]2(CCCN(C(=O)Oc3ccccc3)C2)C1`: the Potency was 15.8 µM (active).
On the same count and under the same terms, with `C[C@]12CC[C@H](O)C[C@@H]1CC[C@H]1[C@H]2CC[C@]2(C)C(=O)CC[C@@H]12` the entry was “inactive”.
Turning to `c1cc(N2CCCC3(CCNCC3)C2)ccn1`, the “activity change, negative = inhibition” value is -4.6% [at 57 µM].
As to `c1ccc(CN2CC[C@@]3(CCCNC3)C2)cc1`, the “activity change, negative = inhibition” value is -5.1% [at 57 µM].
